The text below walks through data of PubChem BioAssay (Tox21).

Experiment [1] can be described thus: Nuclear factor erythroid 2-related factor 2/antioxidant responsive element (Nrf2/ARE) small molecule agonists: qHTS cell viability counter screen in human keratinocytes (AID 1919968; active = well fitted curve in the direction sought with a large enough effect in the repeat runs; an effect the other way counts as inactive or inconclusive; also: nearly all actives have a fitted effect of over 55% in size). Conditions: KeratinoSens HaCaT ARE cells viability, CellTiter-Fluor, 24 h; series mostly up to 92.4 µM. In outline:
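Seed 1,500 KeratinoSens cells per well, then incubate 5 h at 37 C/5% CO2. Add compounds in DMSO and incubate 23 h. Add CellTiter-Fluor, wait 1 h and read fluorescence.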
A general note: qHTS replaces the single test concentration by a dilution series.

The nature of experiment [2]: Nuclear factor erythroid 2-related factor 2/antioxidant responsive element (Nrf2/ARE) small molecule agonists: luciferase reporter gene qHTS assay in human keratinocytes (AID 1919969). Also: nearly all actives have a fitted effect of over 35% in size. Also: potency is read from the fitted curve at half-maximal effect. Conditions: KeratinoSens HaCaT ARE-luciferase, luminescence, 24 h; series mostly up to 92.4 µM. On the technique in general: A reporter such as luciferase makes a cellular process visible.

Experiment [3] concerns the target KiSS-1 receptor (Homo sapiens) (UniProt Q969F8). Briefly: Human kisspeptin (KISS1R) small molecule agonists, calcium flux assay in KISS1R-HEK293 cells (AID 1920064; active = well fitted curve in the direction sought with a large enough effect in the repeat runs; an effect the other way counts as inactive or inconclusive). Conditions: KISS1R-HEK293, calcium flux fluorescence, agonist; series mostly up to 76.8 µM. In short, it runs like this: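 Cells plated and incubated 18 h; dye added, 1 h at 37 C; compounds in DMSO pinned in; signal read at 480/540 nm every second for 3 min. Each compound tested at 15 concentrations in triplicate.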
On the technique in general: Calcium assays in cells follow changes in intracellular calcium, usually with a dye or a luminescent sensor.

A short description of experiment [4]: G protein-coupled receptor (GPCR) small molecule agonists, calcium flux assay: HEK293 wild type cell line counter screen (AID 1920065). Conditions: HEK293 WT calcium flux, fluorescence, agonist mode; series mostly up to 57.6 µM. In outline:
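Counter-screen of the Tox21 10K library for non-specific calcium release: dye-loaded cells received compounds in DMSO and were monitored by kinetic fluorescence (480/540 nm, 3 min). Fifteen concentrations, run in triplicate.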

Experiment [5] can be described thus: p53 small molecule agonists, cell-based qHTS assay with human liver microsomes (AID 1963577).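 Also: p53 response element beta-lactamase reporter cells with liver microsomes plus NADPH.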 Conditions: HCT-116 p53RE-bla with human liver microsomes, ratio, 16 h; series mostly up to 66 µM. In outline: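 p53RE-bla cells; 5 h settle, 37 C/5% CO2; cpd + HLM 0.5 mg/mL + NADPH 0.5 mg/mL (final); 16 h 37 C; LiveBLAzer 2 h RT dark; fluorescence readout.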
Experiment [6] can be described thus: p53 small molecule agonists, cell-based qHTS assay with rat liver microsomes (AID 1963578). The settings on record: HCT-116 p53RE-bla, beta-lactamase ratio, 16 h; series mostly up to 66 µM. In short, it runs like this: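 Rat liver microsome activation: microsomes 0.5 mg/mL, NADPH 0.5 mg/mL final; p53RE-bla cells, 16 h 37 C; LiveBLAzer readout, 2 h RT dark.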

Experiment [7] can be described thus: p53 small molecule agonists, cell-based qHTS assay with human liver microsomes: qHTS cell viability counter screen (AID 1963579). Also: nearly all actives have a fitted effect of over 45% in size. The settings on record: p53RE-bla HCT-116 viability, ATP luminescence, 16 h, HLM; series mostly up to 66 µM. In short, it runs like this: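 Luminescent CellTiter-Glo read-out, 30 min at room temperature, gauged cytotoxicity in p53RE-bla cells exposed 16 h at 37 C to DMSO-dissolved compounds with metabolic activation by human liver microsomes and NADPH, each 0.5 mg/mL final.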

The nature of experiment [8]: p53 small molecule agonists, cell-based qHTS assay with rat liver microsomes: qHTS cell viability counter screen (AID 1963580). Also: nearly all actives have a fitted effect of over 45% in size. The settings on record: p53RE-bla HCT-116 + rat microsomes, ATP viability, 16 h; series mostly up to 66 µM. In outline: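 Intracellular ATP, by CellTiter-Glo luminescence, defines viability. HCT-116 p53RE-bla cells, 4,000 per well, were compound-treated in the presence of rat liver microsomes and NADPH for 16 h at 37 C.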

A short description of experiment [9]: p53 small molecule agonists, cell-based qHTS assay: qHTS cell viability counter screen (AID 1963581). Also: nearly all actives have a fitted effect of over 45% in size. Conditions: p53RE-bla HCT-116 viability, ATP luminescence, 16 h; series mostly up to 66 µM. In outline:
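Cells: HCT-116 with p53 response element-driven beta-lactamase. Treatment: 16 h, 37 C, compounds in DMSO. Read: CellTiter-Glo luminescence after 30 min RT.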

Experiment [10] is described as follows: p53 small molecule agonists, cell-based qHTS assay (AID 1963582; active = well fitted activation curve with a large enough effect in the signal ratio in the repeat runs, not every such curve was filed as active; the % refers to the signal ratio). The settings on record: HCT-116 p53RE-bla reporter, beta-lactamase FRET ratio, 16 h; series mostly up to 66 µM. In outline: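 Quantitative HTS in p53RE-bla cells: after a 5 h settling period, compounds delivered in DMSO were left on cells for 16 h at 37 C, and reporter induction was measured as fluorescence following 2 h substrate loading.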

Experiment [11] deals with 5-hydroxytryptamine receptor 2A (Homo sapiens) (UniProt P28223). Briefly: 5-hydroxytryptamine receptor 2A (HTR2A) small molecule antagonists, cell-based qHTS assay (AID 1963586). Also: nearly all actives have a fitted effect of over 45% in size. Conditions: HTR2A-CHO cells, DOI-induced calcium flux, fluorescence; series mostly up to 61.5 µM. In short, it runs like this: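 Antagonist-mode intracellular calcium assay: DOI (4 nM) added after 5 min compound pre-incubation at room temperature to dye-loaded HTR2A-CHO cells. Fluorescence followed for 3 min, sampled every second.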
Chain of 5-hydroxytryptamine receptor 2A (Homo sapiens) (P28223 whole entry, looked up): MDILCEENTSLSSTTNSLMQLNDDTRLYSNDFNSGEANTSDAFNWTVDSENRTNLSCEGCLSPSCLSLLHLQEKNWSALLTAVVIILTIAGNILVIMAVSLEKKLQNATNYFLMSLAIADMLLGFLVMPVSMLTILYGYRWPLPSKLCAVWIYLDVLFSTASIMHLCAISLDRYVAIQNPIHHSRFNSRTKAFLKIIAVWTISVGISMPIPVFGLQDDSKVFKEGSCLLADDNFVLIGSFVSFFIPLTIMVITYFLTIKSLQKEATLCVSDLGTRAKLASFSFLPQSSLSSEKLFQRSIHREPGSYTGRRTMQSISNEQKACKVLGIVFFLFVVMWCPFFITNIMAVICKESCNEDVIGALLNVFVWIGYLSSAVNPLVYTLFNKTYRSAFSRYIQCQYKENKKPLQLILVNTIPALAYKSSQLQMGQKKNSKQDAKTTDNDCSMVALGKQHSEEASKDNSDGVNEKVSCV

Experiment [12] shares this target. Briefly: 5-hydroxytryptamine receptor 2A (HTR2A) small molecule agonists, cell-based qHTS assay (AID 1963587). Also: nearly all actives have a fitted effect of over 30% in size. The settings on record: HTR2A-CHO cells, calcium flux fluorescence, agonist mode; series mostly up to 76.8 µM. In outline:
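Kinetic calcium-flux fluorescence (2 min, 1 sec intervals) after compound addition in agonist mode. HTR2A-CHO cells were cultured 18 h, then dye-loaded 1 h at 37 C.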

Experiment [13] concerns the target Muscarinic acetylcholine receptor M1 (Homo sapiens) (UniProt P11229). Briefly: Cholinergic receptor muscarinic 1 (CHRM1) small molecule agonists, cell-based qHTS assay (AID 1963589). Also: nearly all actives have a fitted effect of over 35% in size. The settings on record: CHRM1-CHO cells, agonist mode, calcium flux fluorescence; series mostly up to 76.8 µM. In short, it runs like this:
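Agonist-mode qHTS in CHO cells stably carrying human muscarinic M1. Intracellular calcium is tracked by fluorescence every second after compound transfer; each compound runs at 15 concentrations in three independent runs.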

Experiment [14] is described as follows: cAMP Responsive Elements (CRE) small molecule agonists, cell-based qHTS assay (AID 1963590). Conditions: CRE-bla HEK293T, beta-lactamase FRET ratio, 3 h; series mostly up to 92.4 µM. In outline:
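Agonist mode qHTS in CRE-bla HEK 293T cells: compounds dosed from DMSO for 3 h at 37 C/5% CO2, followed by LiveBLAzer B/G FRET substrate for 2 h at room temperature.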

A short description of experiment [15]: cAMP Responsive Elements (CRE) small molecule antagonists, cell-based qHTS assay (AID 1963591; active = well fitted inhibition curve with a large enough effect in the signal ratio in the repeat runs, not every such curve was filed as active; the % refers to the signal ratio). Conditions: CRE-bla HEK293T, beta-lactamase FRET ratio; series mostly up to 92.4 µM. In outline:
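Antagonist mode: test compounds are co-incubated with the adenylyl cyclase activator NKH477 (0.25 uM final) on CRE-bla HEK293T cells for 3 h at 37 °C, followed by LiveBLAzer substrate loading.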

Experiment [16] addresses Beta-2 adrenergic receptor (Homo sapiens) (UniProt P07550). Briefly: Adrenergic beta2 receptor (ADRB2) small molecule antagonists, cell-based qHTS assay (AID 1963592). Also: nearly all actives have a fitted effect of over 50% in size. The settings on record: CHO-ADRB2 cells, isoproterenol-stimulated cAMP HTRF ratio, 0.5 h; series mostly up to 92.4 µM. In outline: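 Cells (CHO, stable ADRB2 overexpression) incubated 18-20hr at 37C; compounds added from DMSO; agonist mix (1nM isoproterenol, 100uM IBMX, 25uM Ro-20-1724) added; 0.5hr RT; d2-cAMP and anti-cAMP-cryptate added; 1hr RT; 665/615 nm read.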

Experiment [17] shares this target. Briefly: Adrenergic beta2 receptor (ADRB2) small molecule agonists, cell-based qHTS assay (AID 1963593).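 Also: CHO cells stably overexpressing human ADRB2.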 The settings on record: CHO-ADRB2 cells, cAMP HTRF, 30 min; series mostly up to 92.4 µM. In outline:
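CHO cells stably over-expressing ADRB2 were plated overnight at 37C, then dosed with compounds plus a stimulation mix containing 100uM IBMX and 25uM Ro-20-1724 for 0.5hr at room temperature. cAMP was measured by HTRF competition, 1hr.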

The target of experiment [18] is D(2) dopamine receptor (Homo sapiens) (UniProt P14416). As to the kind of experiment: Dopamine D2 receptor (DRD2) small molecule agonists, cell-based qHTS assay (AID 1963594). Also: nearly all actives have a fitted effect of over 35% in size. The settings on record: HEK293-DRD2 cAMP HTRF, agonist mode, 30 min; series mostly up to 92.4 µM. In short, it runs like this: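 cAMP accumulation in DRD2-HEK293 cells measured by HTRF after 1 h detection; compounds added 10 min before NKH477 (200nM […]) forskolin-analogue stimulation, 30 min at room temperature, with Ro20-1724 present at 0.1 mM final.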
Chain of D(2) dopamine receptor (Homo sapiens) (P14416 whole entry, looked up): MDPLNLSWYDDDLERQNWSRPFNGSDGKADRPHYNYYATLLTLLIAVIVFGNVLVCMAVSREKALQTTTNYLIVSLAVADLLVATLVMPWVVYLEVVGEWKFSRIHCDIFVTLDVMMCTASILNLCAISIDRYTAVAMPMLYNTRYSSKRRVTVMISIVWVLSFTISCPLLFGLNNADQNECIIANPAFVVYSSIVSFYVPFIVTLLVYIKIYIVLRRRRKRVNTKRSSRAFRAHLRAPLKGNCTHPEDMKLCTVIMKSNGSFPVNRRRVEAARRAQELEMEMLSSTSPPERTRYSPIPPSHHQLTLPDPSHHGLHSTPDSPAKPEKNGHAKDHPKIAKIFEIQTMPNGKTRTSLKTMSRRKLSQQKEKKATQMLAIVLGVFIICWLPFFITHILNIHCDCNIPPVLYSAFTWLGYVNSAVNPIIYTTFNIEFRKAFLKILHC

Experiment [19] shares this target. As to the kind of experiment: Dopamine D2 receptor (DRD2) small molecule antagonists, cell-based qHTS assay (AID 1963595; active = well fitted inhibition curve with a large enough effect in the signal ratio in the repeat runs, with a control signal flat; the % refers to the signal ratio). Conditions: HEK293-DRD2 cAMP HTRF antagonist mode; series mostly up to 92.4 µM. In short, it runs like this: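 HEK293 cells stably expressing DRD2 were preincubated with 0.1 mM Ro20-1724, then with compound for 10 min at room temperature. Cells were stimulated with 200 nM NKH477 plus 12 nM quinpirole for 30 min, and cAMP was read by HTRF.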

For experiment [20], the target named is Muscarinic acetylcholine receptor M1 (Homo sapiens) (UniProt P11229). As to the kind of experiment: Cholinergic receptor muscarinic 1 (CHRM1) small molecule antagonists, cell-based qHTS assay (AID 1963588). Also: nearly all actives have a fitted effect of over 40% in size. The settings on record: CHRM1-CHO antagonist mode, calcium flux fluorescence; series mostly up to 61.5 µM. In short, it runs like this:
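CHRM1-CHO calcium-flux assay, antagonist mode. Cells were seeded 18 h, dye-loaded 1 h at 37 C and given compound for 5 min at RT, then acetylcholine was added at 50nM. FDSS fluorescence was read 3 min; 15 concentrations, three runs.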

Inconclusive results are not listed. More than one record can exist for a structure, and the calls need not agree. Active and inactive are the calls of the source. Unless noted, calls follow the shape of the full dose curve.

Chain of KiSS-1 receptor (Homo sapiens) (Q969F8 whole entry, looked up): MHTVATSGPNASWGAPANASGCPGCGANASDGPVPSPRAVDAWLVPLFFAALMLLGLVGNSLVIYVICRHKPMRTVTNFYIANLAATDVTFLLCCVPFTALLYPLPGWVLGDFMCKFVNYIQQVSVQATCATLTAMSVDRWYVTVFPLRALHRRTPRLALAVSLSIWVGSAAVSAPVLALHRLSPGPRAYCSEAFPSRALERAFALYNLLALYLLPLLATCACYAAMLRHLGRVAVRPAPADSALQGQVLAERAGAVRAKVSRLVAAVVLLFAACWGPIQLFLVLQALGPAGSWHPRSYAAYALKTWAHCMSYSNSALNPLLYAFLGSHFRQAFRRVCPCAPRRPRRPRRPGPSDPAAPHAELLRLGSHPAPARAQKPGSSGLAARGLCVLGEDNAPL
Chain of Muscarinic acetylcholine receptor M1 (Homo sapiens) (P11229 whole entry, looked up): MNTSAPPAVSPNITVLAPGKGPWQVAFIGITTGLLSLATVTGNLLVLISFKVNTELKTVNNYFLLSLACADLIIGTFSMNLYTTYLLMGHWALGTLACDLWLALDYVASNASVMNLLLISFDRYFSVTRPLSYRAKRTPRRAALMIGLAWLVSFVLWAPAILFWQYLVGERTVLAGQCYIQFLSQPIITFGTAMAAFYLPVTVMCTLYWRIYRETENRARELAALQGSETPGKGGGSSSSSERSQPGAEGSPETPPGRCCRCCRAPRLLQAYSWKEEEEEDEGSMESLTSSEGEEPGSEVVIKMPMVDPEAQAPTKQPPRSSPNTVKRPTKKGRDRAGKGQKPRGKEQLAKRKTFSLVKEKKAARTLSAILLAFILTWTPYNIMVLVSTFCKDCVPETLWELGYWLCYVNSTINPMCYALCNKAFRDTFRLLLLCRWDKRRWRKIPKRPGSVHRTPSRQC
Chain of Beta-2 adrenergic receptor (Homo sapiens) (P07550 whole entry, looked up): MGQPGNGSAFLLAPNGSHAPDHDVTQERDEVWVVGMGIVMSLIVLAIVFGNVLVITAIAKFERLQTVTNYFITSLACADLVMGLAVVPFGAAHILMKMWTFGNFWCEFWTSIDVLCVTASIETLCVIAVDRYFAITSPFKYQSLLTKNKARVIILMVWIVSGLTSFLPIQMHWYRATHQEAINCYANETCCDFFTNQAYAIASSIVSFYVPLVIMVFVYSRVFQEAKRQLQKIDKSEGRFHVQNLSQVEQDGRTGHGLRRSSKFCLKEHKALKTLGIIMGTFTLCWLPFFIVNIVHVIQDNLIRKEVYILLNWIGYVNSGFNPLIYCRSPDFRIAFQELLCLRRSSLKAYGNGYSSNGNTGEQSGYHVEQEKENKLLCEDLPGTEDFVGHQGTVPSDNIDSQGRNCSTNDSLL

As for `CCCCCCCCCC(C)=O`, the Potency result in experiment [1], in [2], in experiment [3], in experiment [4], in experiment [5] and in experiment [6] was “inactive” each time. Besides, the Potency result in [7], in [8], in experiment [9], in experiment [10], in experiment [11] and in [12] was “inactive” in each case. Also, the Potency result in experiment [13], in experiment [14], in [15], in experiment [16], in experiment [17] and in experiment [18] was “inactive” in each case. Also, in experiment [19], the Potency entry is “inactive”.
As for `COc1ccc2c(c1)CCCC2=O`, the Potency result in experiment [1], in [2], in experiment [3], in [4], in experiment [5] and in [6] was “inactive” each time. Besides, the Potency result in experiment [7], in [8], in experiment [9], in experiment [11], in experiment [13] and in [14] was “inactive” in each case. In addition, the Potency entry in [15] and in experiment [17] was “inactive” each time.
Turning to `CCO[Si](C)(C)OCC`, the Potency entry in experiment [1], in experiment [2], in experiment [3], in experiment [4], in [5] and in experiment [6] was “inactive” in each case. For the same molecule, the Potency result in [7], in [9], in experiment [10], in [11], in experiment [12] and in [20] was “inactive” each time. For the same molecule, the Potency entry in experiment [13], in experiment [14], in [15], in experiment [16], in experiment [17] and in [18] was “inactive” in each case. The Potency result in experiment [19] is “inactive”.
Take `CC(=O)NC(Cc1ccccc1)C(=O)O` (stereo unspecified): the Potency entry in [1], in [2], in [3], in experiment [4], in experiment [5] and in experiment [6] was “inactive” each time. For the same molecule, the Potency entry in experiment [7], in experiment [8], in experiment [9], in experiment [10], in experiment [11] and in [12] was “inactive” throughout. For the same molecule, the Potency entry in experiment [20], in [13], in [15], in experiment [17], in [18] and in experiment [19] was “inactive” each time.
As to `O[C@@H]([C@H](O)[C@H](O)CBr)[C@H](O)CBr`, the Potency result in experiment [1], in experiment [2], in experiment [3], in experiment [4], in experiment [5] and in [6] was “inactive” throughout. Further, the Potency entry in experiment [7], in experiment [8], in [9], in [11], in experiment [12] and in experiment [20] was “inactive” throughout. Also, the Potency result in experiment [14], in experiment [15], in experiment [16], in [17], in experiment [18] and in [19] was “inactive” each time.
Regarding `Nc1c(Br)cc([N+](=O)[O-])cc1Br`, the Potency result in experiment [1], in [2], in experiment [3], in [4], in experiment [5] and in experiment [6] was “inactive” in each case. Further, the Potency entry in [7], in experiment [9], in experiment [10], in experiment [11], in experiment [12] and in experiment [20] was “inactive” throughout. Also, the Potency result in [13], in experiment [14], in [15], in [16], in experiment [17] and in [18] was “inactive” throughout. Further, in [19], the Potency entry was “inactive”.
As to `Cn1cnc([N+](=O)[O-])c1Sc1ncnc2nc[nH]c12`, the Potency result in experiment [1], in experiment [3], in [4], in [5], in [6] and in experiment [7] was “inactive” throughout. For the same molecule, the Potency entry in [8], in experiment [9], in experiment [14], in experiment [15], in experiment [16] and in experiment [18] was “inactive” in each case. Moreover, in experiment [19], the Potency result is “inactive”. Moreover, the Potency in experiment [2] was 27.1 µM (active) and inactive.
